Screening results deposited in PubChem by several laboratories.
DUSP3 inh: VHR1 phosphatase inhibitors, primary screen, biochemical, absorbance, uHTS; AID 1654, 2009; recombinant VHR phosphatase, pNPP absorbance; inhibition, % at 13.3 µM; 290,000 compounds, 0.52% hits; Dual specificity protein phosphatase 3 (Homo sapiens), P51452; in the data active means inhibition above about 50%
Target sequence (P51452 whole entry, looked up): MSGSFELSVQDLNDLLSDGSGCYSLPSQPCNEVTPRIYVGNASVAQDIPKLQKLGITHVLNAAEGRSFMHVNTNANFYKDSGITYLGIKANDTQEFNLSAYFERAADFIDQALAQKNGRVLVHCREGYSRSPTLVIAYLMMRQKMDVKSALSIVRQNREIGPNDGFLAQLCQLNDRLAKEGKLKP
SARS 3CLpro inh-1: SARS-CoV 3CLpro protease inhibitors, primary screen, biochemical, quenched FRET | inhibition, % at 6 µM | Replicase polyprotein 1ab (Severe acute respiratory syndrome coronavirus), P0C6X7 | recombinant SARS-CoV 3CLpro, quenched FRET peptide cleavage | 290,000 compounds, 0.14% hits; in the data active means inhibition above about 12%
Mtb hypoxia rep: PubChem AID 1159583; M. tuberculosis hypoxia-regulated fluorescent reporter, fluorescence; 300,000 compounds, 0.1% hits; fluorescence inhibition, % (concentration not given with the values); in the data active means fluorescence inhibition mostly above about 23%, no sharp cut-off; inactive means mostly below about 17%
BioA inh: M. tuberculosis BioA enzyme inhibitors, primary screen, biochemical, plate reader, single point, HTS. inhibition, % at 9.99 µM. 360,000 compounds, 0.096% hits. purified M. tuberculosis BioA enzyme; in the data active means inhibition above about 40%
FadD28 binding: inhibitors of FadD28 bisubstrate probe binding, primary screen, biochemical, fluorescence polarization, single point | inhibition, % at 12.5 µM | 360,000 compounds, 0.22% hits | AID 588549, 2011; in the data active means inhibition above about 8.5%, passing the limit was not always enough
SARS 3CLpro inh-2: confirmation of SARS coronavirus 3C-like protease inhibitors, retest, confirmation, biochemical; shares compounds with SARS 3CLpro inh-1; QFRET protease activity assay, 3CLpro; inhibition, % at 6 µM; 380 compounds, 36% hits; in the data active means inhibition above about 13%
Active calls of the source: *; ? = inconclusive; . = no result shown. Shown are actives, neighbours in structure and some others; about 0.7% of the full set was active somewhere.

SMILES	DUSP3 inh	SARS 3CLpro inh-1	Mtb hypoxia rep	BioA inh	FadD28 binding	SARS 3CLpro inh-2
COc1ccccc1/C=C1\SC(=S)N(CCC(=O)NNC(=O)c2ccccc2OC)C1=O	21	14*	6	.	1	0
CC(=O)n1cc(N(C(=O)CCl)c2ccc([N+](=O)[O-])cc2)c2ccccc21	-4	14*	11	6	-2	36*
Cc1cc(=O)oc2cc(OC(=O)c3ccco3)ccc12	-14	29*	8	.	-2	70*
C[C@@]12C(=O)N(c3cccc(F)c3)C(=O)N1[C@H](c1ccc(F)cc1)[C@@H]1C(=O)N(C3CCCCC3)C(=O)[C@@H]12	1	14*	.	1	-5	6
CC(=O)N(c1ccc(C(F)(F)F)cc1)S(=O)(=O)c1ccc(N2C(=O)CCC2=O)cc1	0	13*	-1	1	-4	1
COC(=O)c1ccccc1NC(=O)c1ccc2c(c1)OCCCO2	10	12*	-12	-2	1	-2
Cc1cc(NC(=O)COn2nnc3ccc(S(C)(=O)=O)cc32)ccc1Br	9	24*	0	.	-1	31*
Cn1c(=O)c(C(=O)NC2CCCCCCC2)c(O)c2ccccc21	19	0	4	-1	-4	.
CN(Cc1ccccc1F)c1ncnc2sccc12	34	-2	-5	8	-6	.
CC(=O)c1ccccc1C(=O)N1CCCC(CCC(=O)N2CCN(c3ccccn3)CC2)C1 (centres undefined)	26	3	1	-1	1	.
O=C1C2C(c3ccccc3)C=CC(c3ccccc3)C2C(=O)N1c1cccnc1 (centres undefined)	15	20*	6	.	-3	70*
Cc1ccc(C)c(N2CCN(C(=O)CCS(=O)(=O)c3ccc4c(c3)NC(=O)C(C)S4)CC2)c1 (centres undefined)	-6	13*	-1	-3	0	3
CCc1cc(=O)oc2cc(OC(=O)c3ccco3)ccc12	6	68*	2	-1	.	71*
Cc1cc(C)c(C=C2C(=O)Nc3ccccc32)[nH]1	.	.	-10	.	.	.
COc1ccc(S(=O)(=O)c2c(O)c3ccc(C(=O)Nc4cccc(F)c4)cc3[nH]c2=O)cc1	-7	13*	7	12	-48	5
CCOC(=O)C=Cc1ccc2oc3ccccc3c(=O)c2c1	.	.	1	.	.	.
CC(C(=O)Nc1nc2ccc(F)cc2s1)N1C(=O)C2CC=CCC2C1=O (centres undefined)	.	.	2	.	.	.
COc1cc(NS(=O)(=O)c2ccc(NC(=S)NC(=O)c3ccc(F)cc3)cc2)nc(OC)n1	12	12*	6	-2	0	6
O=[N+]([O-])c1ccccc1/C=C/C=N/n1c(-c2ccco2)n[nH]c1=S	15	15*	.	.	0	4
O=C(O)CSCC(=O)N(Cc1ccccc1)c1nc(-c2ccccc2)c(-c2ccccc2)s1	17	12*	.	3	-27	5
CC1OC(=O)C(C)C1CC(O)[C@](C)(O)C1CC[C@@]2(O)C3=CC(=O)C4CC(O)C(O)C[C@]4(C)C3CC[C@]12C (some centres undefined)	.	.	16	.	.	.
CCn1nc(C)c(C=NNC(=O)Cn2nnnc2N)c1C	.	.	-12	.	.	.
COc1cc(NC(=O)c2cc(Cl)nnc2Cl)cc(OC)c1OC	20	22*	-7	9	1	6
O=C(CN1CCCc2ccccc21)NN=Cc1ccc(O)cc1O	.	.	18	.	.	.
Cc1ccc(/C=C/C(=O)c2cc(Br)ccc2OC(=O)c2ccco2)cc1	3	23*	6	0	-3	32*
SMILES	DUSP3 inh	SARS 3CLpro inh-1	Mtb hypoxia rep	BioA inh	FadD28 binding	SARS 3CLpro inh-2
CCc1nnc(NC(=O)c2c(O)c3cccc4c3n(c2=O)CC4)s1	-5	.	.	.	.	.
O=C(CCl)N1N=C(c2cccs2)CC1c1ccco1 (centres undefined)	3	38*	25	.	-3	83*
Nc1ncc(Br)cc1S(=O)(=O)Nc1cc(C(F)(F)F)cc(C(F)(F)F)c1	14	23*	.	10	-11	15*
COc1cc(CCCN2CCNCC2Cc2cccc3ccccc23)cc(OC)c1OC (centres undefined)	.	.	9	.	.	.
Cc1cc(C)nc(SCC(=O)NN=Cc2cccn2-c2ccc(O)cc2)n1	.	.	1	.	.	.
CC1CCC(=O)N(C(CN=[N+]=[N-])Cc2ccccc2)CC1 (centres undefined)	.	.	-6	.	.	.
COC(=O)[C@@]1(Cc2ccc(F)cc2)C2c3cc(C(=O)N4CCCC4)n(CCO)c3CC2CN1C(=O)c1ccccc1 (some centres undefined)	.	.	4	.	.	.
CCn1cc(C(=O)NC(=S)Nc2ccccc2[N+](=O)[O-])cn1	-9	13*	-3	0	0	-5
CC(C)Cn1c(=O)c(C(=O)Nc2cnccn2)c(O)c2ccccc21	8	4	3	2	-2	.
O=C(CCl)N=c1sccn1Cc1ccc(Cl)cc1Cl	20	33*	18	.	-6	63*
Cc1ccc(C)n1-c1sc2c(c1C(=O)O)CCCC2	-3	2	18	.	4	.
Cc1ccc(NC(=O)Cn2c(=O)oc3ccccc32)cc1C	2	3	10	-1	-3	.
CCn1cc(C(=O)OCC(=O)c2ccc(Cl)cc2)c(=O)c2ccc(C)nc21	-1	0	7	-3	-2	.
COc1ccc(S(=O)(=O)N2CCOC2CNC(=O)C(=O)NCCN(C)C)cc1 (centres undefined)	-3	13*	-2	0	-4	-3
CCN1C(=O)NC(CCc2ccccc2)C(C(C)=O)C1C (centres undefined)	.	.	2	.	.	.
CSc1ccccc1NS(=O)(=O)c1ccc2c(c1)OCCO2	-6	0	3	3	-4	.
N=C1c2ccccc2CN1NC(=O)C1CC1	-4	4	5	.	1	.
O=C(O)CCN1C(=O)/C(=C/c2ccc(-c3nc4ccccc4s3)o2)SC1=S	-4	5	22	-1	?	.
COc1ccc(-c2n[nH]c(C(F)(F)F)c2-c2cc3ccccc3o2)c(O)c1	8	14*	7	-2	-12	9
COc1ccccc1NC(=O)N[C@H]1CC[C@@H](CCn2cc(-c3cccnc3)nn2)O[C@H]1CO	.	.	.	33	.	.
O=C(CCl)N=c1sccn1Cc1ccccc1Cl	17	41*	.	6	-2	58*
c1ccc(C2CNCCN2CCc2cccc3ccccc23)cc1 (centres undefined)	.	.	11	.	.	.
